Measurements reported in PubChem BioAssay (NCATS).
Inconclusive results are not listed. Activity calls are given as the source filed them. Calls follow the shape of the dose curve; as a rule, active = well fitted inhibition curve with a large enough effect; inconclusive = small, poorly fitted or top-dose-only effect; inactive = flat fitted curve, though single readings scatter.

Tests used:
[1] = tested on: CRL-7250; test: Cytotoxic Profiling of Annotated Libraries Using Quantitative High-Throughput Screening (AID 1296008); settings: Five cell lines viability, CellTiter-Glo ATP luminescence, 48-72 h; max response: active compounds read low; as to max response: % is scaled to controls: 0 for no effect and ±100 for the full control effect
Method in brief: (§1)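 Compounds were pin-transferred onto cells and incubated 48 or 72 hr at 37 degree Celsius, 95% humidity. CellTiter-Glo was added, plates sat 10 min at room temperature, then ATP-coupled luminescence was imaged as the viability read-out.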

[2] = tested on: HEK293; test: as above; settings: Five cell lines viability, CellTiter-Glo ATP luminescence, 48-72 h; max response: active compounds read low
Method in brief: as §1

[3] = tested on: HaCat; test: as above; settings: Five cell lines viability, CellTiter-Glo ATP luminescence, 48-72 h; max response: active compounds read low
Method in brief: as §1

[4] = tested on: KB-3-1; test: as above; settings: Five cell lines viability, CellTiter-Glo ATP luminescence, 48-72 h; max response: active compounds read low
Method in brief: as §1

[5] = tested on: NIH3T3; test: as above; settings: Five cell lines viability, CellTiter-Glo ATP luminescence, 48-72 h; max response: active compounds read low
Method in brief: as §1

[6] = tested on: NIH3T3; test: qHTS assay to identify novel small-molecules to repurpose for Merkel cell carcinoma treatment (AID 1296009); settings: MCC and control cell lines, CellTiter-Glo viability, 72 h; at 44.8 µM (top of the series) unless noted
Method in brief: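 qHTS format: cells treated with library compounds in DMSO across 8 (NPC) or 11 (MIPE) concentrations. Readout after 72 hr at 37 degree celsius was CellTiter-Glo luminescence.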

Measured: max response
Also: nearly all actives have a fitted effect of over 60% in size.

COc1cc(/C=C/C(=O)O[C@@H]2C[C@@](O)(C(=O)O)C[C@@H](O)[C@@H]2O)ccc1O
inactive: [1] -0.566% | [2] 0.393% | [3] -12% | [4] 0.239% | [5] | [6]

CC1=CC(=O)CC(C)(C)C1/C=C/C(C)OC1OC(COC2OCC(O)C(O)C2O)C(O)C(O)C1O (configuration not stated)
inactive: [1] 0.665% | [2] -4.28% | [3] -0.25% | [4] 9.19% | [5] | [6] inactive [at 17.4 µM]

CC(C)c1ccc2c(c1)[C@H](O)CC1[C@@](C)(C(=O)O)CCC[C@]21C (some centres not stated)
inactive: [1] -0.592% | [2] -18.5% | [3] -16.8% | [4] -0.988% | [5] | [6]

CC1=C2C(=O)C=C(CO[C@@H]3O[C@H](CO)[C@@H](O)[C@H](O)[C@H]3O)[C@@H]2[C@H]2OC(=O)[C@H](C)[C@@H]2[C@@H](O)C1
inactive: [1] | [2] -50.9% | [3] 0.75% | [4] 2.15% | [5] | [6] inactive [at 17.4 µM]

CCC/C=C1\OC(=O)C2=C1CCC(O)C2O (configuration not stated)
inactive: [1] | [2] 1.42% | [3] 3.9% | [4] 0.969% | [5] | [6]

Cc1cc(CNC(=O)c2cc(C(=O)NCc3ccc(F)c(C)c3)ncn2)ccc1F
inactive: [1] 4.78% | [2] 1.88% | [3] -0.507% | [4] | [5] | [6]

O=C(OC[C@H]1O[C@@H](Oc2ccccc2COC(=O)C2(O)C=CCCC2O)[C@H](O)[C@@H](O)[C@@H]1O)c1ccccc1 (some centres not stated)
inactive: [1] | [2] -3.05% | [3] 3.77% | [4] 1.49% | [5] | [6] inactive [at 17.4 µM]

C[C@@H]1O[C@@H](O[C@H]2[C@H](OC(=O)[C@]34CCC(C)(C)C[C@H]3C3=CCC5[C@@]6(C)C[C@@H](O)[C@@H](O[C@@H]7O[C@H](CO)[C@@H](O)[C@H](O)[C@H]7O)[C@@](C)(CO)C6[C@H](O)C[C@@]5(C)[C@]3(C)CC4)OC[C@H](O)[C@@H]2O)[C@H](O)[C@H](O[C@@H]2OC[C@](O)(CO)[C@H]2O)[C@H]1O[C@@H]1OC[C@@H](O)[C@H](O[C@H]2O[C@H](C)[C@@H](O)[C@H](O)[C@@H]2O)[C@H]1O (some centres not stated)
inactive: [1] | [2] 4.64% | [3] 2.54% | [4] | [5] | [6] inactive [at 9.27 µM]

CC(C)=C1CC2C(CCC2(C)O)C(C)(O)CC1=O (configuration not stated)
inactive: [1] | [2] -3.11% | [3] -16.7% | [4] | [5] | [6]

CCN=C1N[C@@H]2[C@@H](O)[C@H](O)[C@@H](CO)O[C@@H]2S1
inactive: [1] 3.4% | [2] -6.92% | [3] 2.86% | [4] 6.7% | [5] | [6]

CCCNCCOc1ccc(NC(=O)c2c[nH]c3c2C(=O)CCC3)cc1F
inactive: [1] -8.08% | [2] -31.5% | [3] -4.5% | [4] 6.85% | [5] | [6]

C/C(=C\CCC(C)C1CC(O)C2(C)C3CCC4C(C)(C)C(OC5OCC(O)C(O)C5O)CCC45CC35CC(O)C12C)C(=O)O (configuration not stated)
inactive: [1] 3.53% | [2] 0.956% | [3] 3.75% | [4] 9.72% | [5] | [6] inactive [at 17.4 µM]

CC(=O)OCC1OC(O[C@H]2CC[C@]34C[C@]35CC(O)[C@]3(C)[C@@H]([C@H](C)CC/C=C(\C)C(=O)O)C(O)C[C@@]3(C)C5CC[C@H]4C2(C)C)C(O)C(O)C1OC1OCC(O)C(O)C1O (some centres not stated)
inactive: [1] -0.106% | [2] -3.14% | [3] 2.3% | [4] 7.5% | [5] | [6] inactive [at 9.27 µM]

COC(=O)C1=COC(O[C@@H]2O[C@H](CO)[C@@H](O)[C@H](O)[C@H]2O)C2C(C)C(=O)CC12 (some centres not stated)
inactive: [1] -2.22% | [2] -2% | [3] -11.3% | [4] 2.31% | [5] | [6]

CC1=C[C@H](O)[C@H]2C(C)(C)CCC[C@]2(C)[C@@]1(O)CO
inactive: [1] -1.57% | [2] -4.11% | [3] 3.1% | [4] | [5] | [6]

COc1ccc(C(=O)NCc2cc(C(C)C)no2)cc1OC1CCN(C)CC1
inactive: [1] -1.84% | [2] -4.29% | [3] 4.96% | [4] -1.9% | [5] | [6]

C=C[C@H]1[C@H](O[C@@H]2O[C@H](CO)[C@@H](O)[C@H](O)[C@H]2O)OC=C(C(=O)OC)[C@H]1CC=O
inactive: [1] 3.16% | [2] -0.876% | [3] 4.35% | [4] | [5] | [6]
